According to PubChem BioAssay (Tox21):
Values joined by “and” are separate entries in the source; they are usually repeats but may differ in a detail not shown here. Equal entries are not always repeated. Records with an inconclusive call do not appear. A call without a number means that no potency is given here. The source holds several records for some structures; these can differ, active in one and inactive in another. Active and inactive are the calls of the source. Unless noted, calls follow the shape of the dose curve; as a rule, active = well fitted curve in the direction sought with a large enough effect in the repeat runs; inconclusive = weak or mixed curves; inactive = no such curve, though single readings can be large; an effect the other way counts as inactive or inconclusive.

Legend:
[1] = qHTS assay to identify small molecule agonists of the hypoxia (HIF-1) signaling pathway - cell viability counter screen (AID 1224844; calls by dose curve; also: nearly all actives have a fitted effect of over 50% in size; also: potency is read from the fitted curve at half-maximal effect)
In short: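 HRE-bla ME-180 cells, 2,000/well in 0.5% dialyzed FBS medium, treated 17 h at 37C with compounds. Viability read in the same wells as the bla reporter, by CellTiter-Glo luminescence after 30 min at room temperature.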

[2] = qHTS assay to identify small molecule agonists of H2AX (AID 1224845; active = well fitted activation curve with a large enough effect in the signal ratio in the repeat runs, not every such curve was filed as active; the % refers to the signal ratio; also: potency is read from the fitted curve at half-maximal effect)
In short: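 Phospho-H2AX Ser139 measured by HTRF (ex 320 nm; em 665 and 620 nm) after 24 hr antibody incubation. Compounds, 15 concentrations, 0.76% DMSO, were applied to CHO-K1 cells for 3hr at 37C before lysis.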

[3] = qHTS assay to identify small molecule agonists of H2AX - cell viability counter screen (AID 1224847; calls by dose curve; also: nearly all actives have a fitted effect of over 30% in size; also: potency is read from the fitted curve at half-maximal effect)
In short: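 Cytotoxicity counter screen in wild-type CHO-K1 cells: a 3 hr compound treatment at 37C across 15 concentrations, followed by CellTiter-Glo luminescence to gauge viable cells.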

[4] = qHTS RealTime-Glo MT Cell Viability Assay in HepG2 cells - 24 hour (AID 1224867); also: nearly all actives have a fitted effect of over 50% in size; also: potency is read from the fitted curve at half-maximal effect
In short: (§1)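 Cell number in HepG2 cultures estimated from NanoLuc luminescence generated by metabolic reduction of a prosubstrate by living cells. The homogeneous, nonlytic format allowed repeated reads at 0, 8, 16, 24, 32 and 40 h of compound exposure.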

[5] = qHTS RealTime-Glo MT Cell Viability Assay in HEK293 cells - 32 hour (AID 1224868); also: nearly all actives have a fitted effect of over 50% in size; also: potency is read from the fitted curve at half-maximal effect
In short: (§2)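 Homogeneous bioluminescent viability format in HEK293 cells (600 cells/well). Following 5 h at 37 C/5% CO2, 23 nL compound was pintooled; the signal was measured repeatedly during 40 h incubation.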

[6] = A CellTox Green Cytotoxicity Assay to monitor cytotoxicity in HEK293 cells - 0 hour (AID 1224869); also: nearly all actives have a fitted effect of over 50% in size; also: potency is read from the fitted curve at half-maximal effect
In short: (§3)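 HEK293 cells, 600/well, were preincubated 5 hours and then exposed to compounds at 37 C for up to 40 hours. A cell-impermeant cyanine dye staining dead-cell DNA was read by fluorescence at 0, 8, 16, 24, 32 and 40 h time points.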

[7] = qHTS RealTime-Glo MT Cell Viability Assay in HepG2 cells - 40 hour (AID 1224870); also: nearly all actives have a fitted effect of over 50% in size; also: potency is read from the fitted curve at half-maximal effect
In short: (§4)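 Real-time viability: cells seeded at 600 per well together with NanoLuc and cell-permeant prosubstrate, compounds added after 5 h incubation. Luminescence tracked at 0, 8, 16, 24, 32 and 40 h of exposure.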

[8] = A CellTox Green Cytotoxicity Assay to monitor cytotoxicity in HEK293 cells - 40 hour (AID 1224871); also: nearly all actives have a fitted effect of over 45% in size; also: potency is read from the fitted curve at half-maximal effect
In short: as §3

[9] = qHTS RealTime-Glo MT Cell Viability Assay in HEK293 cells - 16 hour (AID 1224872); also: nearly all actives have a fitted effect of over 50% in size; also: potency is read from the fitted curve at half-maximal effect
In short: as §2

[10] = qHTS RealTime-Glo MT Cell Viability Assay in HepG2 cells - 8 hour (AID 1224873); also: nearly all actives have a fitted effect of over 55% in size; also: potency is read from the fitted curve at half-maximal effect
In short: as §4

[11] = A CellTox Green Cytotoxicity Assay to monitor cytotoxicity in HEK293 cells - 24 hour (AID 1224875); also: nearly all actives have a fitted effect of over 45% in size; also: potency is read from the fitted curve at half-maximal effect
In short: as §3

[12] = A CellTox Green Cytotoxicity Assay to monitor cytotoxicity in HepG2 cells - 24 hour (AID 1224878); also: nearly all actives have a fitted effect of over 45% in size; also: potency is read from the fitted curve at half-maximal effect
In short: (§5)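 HepG2 cells, 600/well, preincubated 5 h with CellTox Green dye, then exposed to Tox21 compounds in DMSO at 37 C for up to 40 h. Dead-cell DNA fluorescence read at the indicated time point.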

[13] = A CellTox Green Cytotoxicity Assay to monitor cytotoxicity in HepG2 cells - 40 hour (AID 1224879); also: nearly all actives have a fitted effect of over 40% in size; also: potency is read from the fitted curve at half-maximal effect
In short: as §5

[14] = qHTS RealTime-Glo MT Cell Viability Assay in HEK293 cells - 0 hour (AID 1224880); also: top concentration of the series differs between compounds; nearly all actives have a fitted effect of over 45% in size
In short: (§6)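 600 cells/well were plated with the nonlytic NanoLuc/prosubstrate reagent, pre-incubated 5 h, then given 23 nL of compound in DMSO. Incubation at 37 C for 40 h, with luminescence from viable-cell-reduced substrate read repeatedly from 0 h.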

[15] = qHTS RealTime-Glo MT Cell Viability Assay in HEK293 cells - 40 hour (AID 1224874); details: RealTime-Glo luminescence; max response: stronger effect = lower value; also: nearly all actives have a fitted effect of over 50% in size; also: potency is read from the fitted curve at half-maximal effect
In short: as §6

[16] = A CellTox Green Cytotoxicity Assay to monitor cytotoxicity in HepG2 cells - 16 hour (AID 1224876); also: nearly all actives have a fitted effect of over 45% in size; also: potency is read from the fitted curve at half-maximal effect
In short: as §5

[17] = qHTS RealTime-Glo MT Cell Viability Assay in HepG2 cells - 32 hour (AID 1224877); also: nearly all actives have a fitted effect of over 55% in size; also: potency is read from the fitted curve at half-maximal effect
In short: as §1

[18] = qHTS assay to identify small molecule agonists of the hypoxia (HIF-1) signaling pathway (AID 1224846; active = well fitted activation curve with a large enough effect in the signal ratio in the repeat runs, not every such curve was filed as active; the % refers to the signal ratio)
In short: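 HRE-bla ME-180 beta-lactamase reporter cells in medium with 0.5% dialyzed FBS, pre-incubated 5 h then exposed to compounds 17 h at 37C, 5% CO2; reporter induction read with CCF4-AM FRET substrate.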

[19] = qHTS assay to identify small molecule agonists of the estrogen related receptor (ERR) signaling pathway from Tox21 library (AID 1224849; calls by dose curve; also: nearly all actives have a fitted effect of over 15% in size); details: ERR reporter cell line, ONE-Glo luciferase, 18 h; at 92.4 µM (top of the series) unless noted
In short: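 ERR reporter cells (NTP line) pre-incubated 6 hours at 37 C, then exposed to compounds for 18 hours at 37 C. ONE-Glo luciferase luminescence was read after 30 minutes at room temperature.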

[20] = qHTS assay to identify small molecule antagonists of the estrogen related receptor (ERR) signaling pathway from Tox21 library (AID 1224848); also: nearly all actives have a fitted effect of over 50% in size; also: potency is read from the fitted curve at half-maximal effect
In short: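 Reading was by luminescence 30 min after ONE-Glo addition. Before that, ERR cells at 2,000 per well had rested 6 h at 37 C/5% CO2 and then received pin-tooled compounds in DMSO for 18 h at 37 C.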

For `C[N+]1(C)[C@@H]2CC[C@H]1CC(OC(=O)C(CO)c1ccccc1)C2` (stereo partly specified), the Potency [1] was “inactive”, the Potency [2] was “inactive” and the Potency [3] was “inactive”. For the same compound, the Potency [4] was “inactive”, the Potency [5] was “inactive” and the Potency [6] was “inactive”. For the same compound, the Potency [7] was 23.9 µM (active), the Potency [8] was “inactive” and the Potency [9] was “inactive”. For the same compound, the Potency [10] was “inactive”, the Potency [11] was “inactive” and the Potency [12] was “inactive”. For the same compound, the Potency [13] was “inactive” and the Potency [14] was “inactive”.

With `[O]=[Cr](=[O])([OH])[O][Cr](=[O])(=[O])[OH]` the Potency [1] was 2.78 µM (active) and 12.3 µM (active), the Potency [2] was 101 µM (active) and the Potency [3] was 90.6 µM (active). The Potency [5] was 4.41 µM (active) and 4.36 µM (active), the Potency [6] was “inactive” and the Potency [8] was “inactive”. For the same compound, the Potency [9] was 7.83 µM (active) and 21.8 µM (active), the Potency [10] was “inactive” and the Potency [15] was 3.5 µM (active) and 2.18 µM (active). For the same compound, the Potency [11] was “inactive”, the Potency [16] was “inactive” and the Potency [12] was “inactive”. The Potency [13] was 9.86 µM (active) and 12.3 µM (active) and the Potency [14] was “inactive”.

In the case of `O=S1OCC2C(CO1)C1(Cl)C(Cl)=C(Cl)C2(Cl)C1(Cl)Cl` (stereo unspecified), the Potency [1] is reported as 48.9 µM (active), the Potency [2] is reported as 89.9 µM (active) and 101 µM (active) and the Potency [3] is reported as 101 µM (active) and 89.7 µM (active). The Potency [4] was 54.9 µM (active), the Potency [5] was 21.9 µM (active) and 38.9 µM (active) and the Potency [6] was “inactive”. The Potency [7] was “inactive”, the Potency [8] was 49 µM (active) and 54.9 µM (active) and the Potency [9] was 19.5 µM (active) and 38.9 µM (active). The Potency [10] was 48.9 µM (active), the Potency [11] was 55 µM (active) and 54.9 µM (active) and the Potency [16] was 48.9 µM (active). The Potency [17] was “inactive and 54.9 µM (active)”, the Potency [13] was 54.9 µM (active) and the Potency [14] was “inactive”.

With `O=C(Nc1ccc(F)cc1F)c1cccnc1Oc1cccc(C(F)(F)F)c1` the Potency [1] was “inactive”, the Potency [18] was “inactive” and the activity change, positive = activation [19] was 5% (inactive). The Potency [4] was “inactive”, the Potency [5] was “inactive” and the Potency [6] was “inactive”. For the same compound, the Potency [7] was “inactive”, the Potency [8] was 53.8 µM (active) and the Potency [9] was “inactive”. For the same compound, the Potency [10] was “inactive”, the Potency [11] was “inactive” and the Potency [17] was “inactive”. The Potency [12] was “inactive”, the Potency [13] was “inactive” and the Potency [14] was “inactive”.

For `Brc1cccc(-c2ccccc2)c1`, the Potency [1] was “inactive”, the Potency [18] was “inactive” and the Potency [20] was “inactive”. For the same compound, the activity change, positive = activation [19] was -0.973% (inactive), the Potency [4] was “inactive” and the Potency [5] was “inactive”. For the same compound, the Potency [6] was “inactive”, the Potency [7] was “inactive” and the Potency [8] was 39.2 µM (active). The Potency [9] was “inactive”, the Potency [10] was “inactive” and the max response [15] was -11.2% (inactive). The Potency [16] was “inactive”, the Potency [17] was “inactive” and the Potency [12] was “inactive”. For the same compound, the Potency [13] was “inactive” and the Potency [14] was “inactive”.

With `CCCCn1cc[n+](C)c1.[Cl][Fe-]([Cl])([Cl])[Cl]` the Potency [1] was “inactive”, the Potency [18] was “inactive” and the Potency [3] was “inactive”. The Potency [4] was “inactive”, the Potency [5] was “inactive” and the Potency [6] was “inactive”. For the same compound, the Potency [7] was “inactive”, the Potency [8] was “inactive” and the Potency [9] was “inactive”. For the same compound, the Potency [10] was “inactive”, the Potency [11] was “inactive” and the Potency [16] was “inactive”. For the same compound, the Potency [17] was “inactive”, the Potency [12] was “inactive” and the Potency [13] was “inactive”. The Potency [14] was “inactive”.

In the case of `CCOP(=S)(OCC)SC(CCl)N1C(=O)c2ccccc2C1=O` (stereo unspecified), the Potency [1] is reported as “inactive”, the Potency [18] is reported as “inactive” and the Potency [3] is reported as “inactive”. For the same compound, the Potency [4] was “inactive”, the Potency [5] was “inactive” and the Potency [6] was “inactive”. For the same compound, the Potency [7] was “inactive”, the Potency [8] was “inactive” and the Potency [9] was “inactive”. The Potency [10] was “inactive”, the max response [15] was 6.49% (inactive) and the Potency [11] was “inactive”. The Potency [16] was “inactive” and the Potency [17] was “inactive”.

With `CC(O)C(=O)[O][Hg][c]1ccccc1` (stereo unspecified) the Potency [1] was 1.38 µM (active), the Potency [3] was 6.35 µM (active) and the Potency [20] was 3.86 µM (active). For the same compound, the activity change, positive = activation [19] was -80.9% (inactive), the Potency [4] was 2.45 µM (active) and the Potency [5] was 977 nM (active). The Potency [6] was “inactive”, the Potency [7] was 2.75 µM (active) and the Potency [8] was 0.977 µM (active). The Potency [9] was 1.1 µM (active), the Potency [10] was 2.19 µM (active) and the Potency [15] was 977 nM (active). The Potency [11] was 21.9 µM (active), the Potency [16] was 2.75 µM (active) and the Potency [17] was 2.75 µM (active). The Potency [12] was 2.45 µM (active), the Potency [13] was 1.95 µM (active) and the Potency [14] was “inactive”.

In the case of `Nc1nc(N)c(N)c(N)n1`, the Potency [1] is reported as “inactive”, the Potency [18] is reported as “inactive” and the Potency [3] is reported as “inactive”. For the same compound, the Potency [20] was “inactive”, the activity change, positive = activation [19] was 0.198% (inactive) and the Potency [4] was “inactive”. The Potency [5] was “inactive”, the Potency [6] was 49.2 µM (active) and the Potency [7] was “inactive”. The Potency [8] was 49.2 µM (active), the Potency [9] was “inactive” and the Potency [10] was “inactive”. The max response [15] was 10.2% (inactive), the Potency [11] was 49.2 µM (active) and the Potency [16] was 55.2 µM (active). For the same compound, the Potency [17] was “inactive” and the Potency [13] was 55.2 µM (active).

In the case of `CCOP(=S)(NC(C)C)Oc1ccccc1C(=O)OC(C)C` (stereo unspecified), the Potency [1] is reported as 6.16 µM (active), the Potency [2] is reported as “inactive” and the Potency [5] is reported as 43600 nM (active). For the same compound, the Potency [6] was “inactive”, the Potency [8] was “inactive” and the Potency [10] was “inactive”. The Potency [15] was 43600 nM (active), the Potency [11] was “inactive” and the Potency [16] was “inactive”. For the same compound, the Potency [12] was “inactive” and the Potency [13] was 38.9 µM (active).

In the case of `CCOP(=O)(Sc1ccccc1)Sc1ccccc1`, the Potency [1] is reported as “inactive”, the Potency [18] is reported as “inactive” and the Potency [4] is reported as “inactive”. For the same compound, the Potency [5] was “inactive”, the Potency [6] was “inactive” and the Potency [7] was “inactive”. The Potency [8] was “inactive”, the Potency [9] was “inactive” and the Potency [10] was “inactive”. The max response [15] was -12.3% (inactive), the Potency [11] was “inactive” and the Potency [16] was “inactive”. The Potency [17] was “inactive”, the Potency [12] was “inactive” and the Potency [13] was “inactive”. The Potency [14] was “inactive”.

With `Cc1ccc2cc3c(ccc4ccccc43)c3c2c1CC3` the Potency [1] was “inactive”, the Potency [2] was “inactive” and the Potency [3] was “inactive”. The Potency [4] was “inactive”, the Potency [5] was “inactive” and the Potency [6] was “inactive”. The Potency [7] was “inactive”, the Potency [9] was “inactive” and the Potency [10] was “inactive”. The max response [15] was 6.91% (inactive), the Potency [16] was “inactive” and the Potency [17] was “inactive”. The Potency [13] was 6.93 µM (active) and the Potency [14] was “inactive”.
